Experimental findings from PubChem BioAssay (Tox21) are described below.

Inconclusive results are not listed. The source made the active and inactive calls. Calls come from the whole dose curve. Numbered stars: 1 amine (or outer) side, 2 acyl side, 3 side chain; on linkers, the order of the positions; unused ones are H or OH. Bridge positions count the residues as written; N and C are the ends. Square brackets hold non-standard residues; d marks the D form. Peptide text beside a SMILES is read from it. I, II: the chains in the order shown. Actinocin(9to1) = Cc1c2oc3c(C)ccc(C(=O)[*:1])c3nc-2c(C(=O)[*:2])c(N)c1=O; NMeV = CN[C@H](C(=O)O)C(C)C; Sar = CNCC(=O)O
% is set by controls: 0 for no effect and ±100 for the full control effect.

This experiment deals with Beta-2 adrenergic receptor (Homo sapiens) (UniProt P07550). Nature of the experiment: Adrenergic beta2 receptor (ADRB2) small molecule agonists, cell-based qHTS assay (AID 1963593).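 Note: CHO cells stably overexpressing human ADRB2.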 The conditions noted are these: CHO-ADRB2 cells, cAMP HTRF, 30 min; series mostly up to 92.4 µM; activation: at the top concentration. In short, it runs like this: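 CHO cells stably over-expressing ADRB2 were plated overnight at 37C, then dosed with compounds plus a stimulation mix containing 100uM IBMX and 25uM Ro-20-1724 for 0.5hr at room temperature. cAMP was measured by HTRF competition, 1hr.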
Sequence of Beta-2 adrenergic receptor (Homo sapiens) (P07550 whole entry, looked up): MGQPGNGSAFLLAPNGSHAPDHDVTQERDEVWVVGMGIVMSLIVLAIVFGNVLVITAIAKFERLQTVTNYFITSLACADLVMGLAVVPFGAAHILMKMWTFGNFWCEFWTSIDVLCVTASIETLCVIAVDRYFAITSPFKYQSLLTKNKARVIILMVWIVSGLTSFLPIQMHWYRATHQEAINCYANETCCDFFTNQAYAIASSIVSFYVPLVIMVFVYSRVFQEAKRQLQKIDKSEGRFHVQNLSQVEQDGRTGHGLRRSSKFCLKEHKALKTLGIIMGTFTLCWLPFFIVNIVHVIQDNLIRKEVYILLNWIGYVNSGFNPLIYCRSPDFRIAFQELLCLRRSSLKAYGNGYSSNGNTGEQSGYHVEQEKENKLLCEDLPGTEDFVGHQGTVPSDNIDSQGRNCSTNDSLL
(In general: qHTS replaces the single test concentration by a dilution series.)
For the compound `c1ccc2cc3c4ccccc4c4ccccc4c3cc2c1`, the “activation” value is -25.3% (inactive).
Next, `Cn1cc(S(C)=O)c(=O)c2ccc(F)cc21` (stereo not given): 6.15% [at 42.5 µM] (inactive); `O=Cc1ccc(C(=O)O)cc1`: -19.3% (inactive).
Turning to `CC(C)=CCC[C@H](C)CC=O`, the “activation” value is 26.1% (inactive).
The same measure for `CCCCCC(=O)O[C@]1(C(C)=O)CC[C@H]2[C@@H]3CCC4=CC(=O)CC[C@]4(C)[C@H]3CC[C@@]21C`: 25.4% (inactive); for `O=[N+]([O-])c1ccc2c(c1)Cc1ccccc1-2`: 16.8% (inactive).
The same measure for `CCC1COC(=O)O1` (stereo not given): 13.4% (inactive).
As for `C=C(C)C(=O)OCCCCCCOC(=O)C(=C)C`, the “activation” value is -34% (inactive).
As for `Cc1c2oc3c(C)ccc(C(=O)N[C@@H]4C(=O)N[C@H](C(C)C)C(=O)N5CCC[C@H]5C(=O)N(C)CC(=O)N(C)[C@@H](C(C)C)C(=O)O[C@@H]4C)c3nc-2c(C(=O)N[C@@H]2C(=O)N[C@H](C(C)C)C(=O)N3CCC[C@H]3C(=O)N(C)CC(=O)N(C)[C@@H](C(C)C)C(=O)O[C@@H]2C)c(N)c1=O` (I: T[dV]P[Sar][NMeV] / II: T[dV]P[Sar][NMeV]; ester I:1-I:C, II:1-II:C; linker I:N-II:N via Actinocin(9to1)), the “activation” value was -25.1% [at 42.5 µM] (inactive).
Take `CCN1CCCC(OC(=O)C(c2ccccc2)c2ccccc2)C1` (stereo not given): the “activation” value was -8.85% [at 42.5 µM] (inactive).
The same measure for `CN(C)CCCNCCCN(C)C`: -14.5% (inactive); for `Cc1cc(C)cc(O)c1`: 17.2% (inactive); for `C=C(C)[C@@H]1CCC2=CC(=O)C[C@@H](C)[C@]2(C)C1`: -1.51% (inactive).
The same measure for `O=c1[nH]c(=O)c2ccccc2o1`: -16.2% [at 42.5 µM] (inactive).
Next, `CCCCCCCCCCCCCCC(=O)NC(CO)CCCCCCCCCCCCCC` (stereo not given): 0.464% (inactive).
For `C[C@@H]1CCC[C@H](C)N1CCCC(O)(c1ccccc1)c1ccccn1` (stereo not given in full), the “activation” value is -0.221% [at 42.5 µM] (inactive).
Next, `CCCCCCCCCC(C)=O`: -1.44% (inactive); `CN(C)c1ccc(C(=N)c2ccc(N(C)C)cc2)cc1`: -1.55% (inactive); `CNC(=O)Nc1ccc(Cl)c(Cl)c1`: -6.91% (inactive).
Next, `Nc1c(NC/C=C\COc2cc(CN3CCCCC3)ccn2)c(=O)c1=O`: -3.93% [at 19 µM] (inactive); `FC(F)(F)C(Cl)(Cl)Cl`: 7.3% (inactive).
In the case of `CCc1ccc(C=O)cc1`, the “activation” value is 1.81% (inactive).
For `CCCc1c2oc(C(=O)O)cc(=O)c2cc2c(=O)cc(C(=O)O)n(CC)c12`, the “activation” value is 0.688% [at 42.5 µM] (inactive).
Next, `O=C(O)Cc1ccc(CCNS(=O)(=O)c2ccc(Cl)cc2)cc1`: 7.9% [at 42.5 µM] (inactive); `Cc1cc(C)c(C(=O)O)c(C)c1`: -2.23% (inactive).
